# D2 ag-1: agonists of human D2 dopamine receptor (beta-arrestin). P14416. DiscoveRx PathHunter D2 beta-arrestin, luminescence, 90 min; 100% = 57 uM dopamine signal. activation, % (test concentration not listed). actives 0.084% (n = 360,000). AID 624465; in the data active = activation above about 40%; inconclusive = between about 15% and that limit
# Target sequence (P14416 whole entry, looked up): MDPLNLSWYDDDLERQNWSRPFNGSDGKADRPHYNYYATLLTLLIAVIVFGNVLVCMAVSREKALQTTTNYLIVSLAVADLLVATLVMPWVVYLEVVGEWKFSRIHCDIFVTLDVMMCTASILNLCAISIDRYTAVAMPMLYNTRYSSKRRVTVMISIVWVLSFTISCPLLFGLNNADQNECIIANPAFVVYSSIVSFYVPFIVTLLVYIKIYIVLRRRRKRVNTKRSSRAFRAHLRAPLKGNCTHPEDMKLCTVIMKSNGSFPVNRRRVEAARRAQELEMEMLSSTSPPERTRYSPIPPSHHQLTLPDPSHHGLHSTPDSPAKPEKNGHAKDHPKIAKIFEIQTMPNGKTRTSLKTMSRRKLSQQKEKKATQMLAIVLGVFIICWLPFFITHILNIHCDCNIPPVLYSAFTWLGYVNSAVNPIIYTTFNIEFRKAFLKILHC
#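 DiscoveRx PathHunter D2 beta-arrestin cells (2,100/well) attached overnight, then compound-stimulated 90 min at 37 C in HBSS/10 mM HEPES/0.1% Tween-20 buffer; beta-galactosidase complementation read by luminescence after 1 h at ambient temperature. Dopamine 57 uM final (EC100) as control.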
# D2 PAM-1: potentiates the human D2 dopamine receptor allosterically | potentiation, % (test concentration not listed) | AID 624464 | DiscoveRx D2 beta-arrestin cells, luminescence, 90 min; 100% = 57 uM dopamine signal | actives 0.23% (n = 360,000) | P14416; in the data active = potentiation above about 50%; inconclusive = mostly about 30% to 49%
#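 D2 cells co-treated with compound plus 50 nM dopamine (EC20) for 90 min at 37 deg C to detect potentiation. Beta-arrestin recruitment was read as enzyme-fragment luminescence after 1 h at ambient temperature. Full response was set by 57 uM dopamine.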
# D2 PAM-2: positively modulates the human D2 dopamine receptor allosterically; P14416; HEK293 T-REx D2, calcium flux, EC20 dopamine potentiation; potentiation, % at 10 µM; actives 0.34% (n = 340,000);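 active = potentiation over 3 SD above the plate norm, cut at about 30% in these data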
#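 Cells plated with tetracycline inducer and held overnight at 30 C; calcium dye loaded 30–90 min at room temperature; baseline taken, compound added and read 180 s; EC20 dopamine then added and read 180 s.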
# D2 ag-2: activates the human D2 dopamine receptor | HEK293 T-REx D2 cells, calcium flux agonist mode | activation, % at 2 µM | actives 0.53% (n = 340,000);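 active = activation over 3 SD above normal in the single-dose calcium agonist read, cut at about 30% in these data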
#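 Tetracycline-induced HEK293 Trex cells with D2 receptor force-coupled to calcium signaling, plated overnight at 30 C and loaded with no-wash calcium dye. Calcium flux read kinetically for 180 s after compound addition; responses flag agonists.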
# D2 antag: antagonists of human D2 dopamine receptor; P14416; HEK293 TREx D2 cells, calcium flux, dopamine EC80; inhibition, % at 10 µM; actives 2% (n = 340,000); AID 485344; in the data active = inhibition above about 30%; inactive = below that, where a call was filed
#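 Inhibition of EC80 dopamine-driven calcium flux, recorded kinetically, defines activity here; cells are a tetracycline-induced HEK293 T-REx line expressing force-coupled D2.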
# Numbers stand for hits; n = inactive; u = inconclusive; x = not tested or not shown. The list is not random: actives were taken first. Their share in the collection is about 2.4%.
SMILES,D2 ag-1,D2 PAM-1,D2 PAM-2,D2 ag-2,D2 antag
CN(Cc1ccc(F)cc1)C(=O)c1cc(COc2ccc(-n3cncn3)cc2)on1,n,67,n,n,n
COc1ccc(Cl)cc1C(=O)NC1CC(C)(C)NC(C)(C)C1,n,n,x,x,x
COc1ccc(S(=O)(=O)Nc2ccc(N3CCOCC3)cc2)cc1[N+](=O)[O-],n,n,n,n,n
CCCc1ccc(OCC(O)CN2CCc3ccccc3C2)cc1 (stereo unspecified),n,n,x,x,x
O=C1C2CCCCN2C(=O)N1CCCCN1CCN(c2cccc(Br)c2)CC1 (stereo unspecified),n,n,n,40,87
COc1ccc(Cl)c(NC(=O)NCCN2CCN(c3ccccc3)CC2)c1,n,n,n,n,n
Cc1cccc(N2CCN(Cc3ccoc3)CC2)c1C,n,n,n,n,67
Cc1cccc(CN2CCN(c3nc4nonc4nc3NC3CC3)CC2)c1,n,n,n,n,n
CC1=CC(c2ccccc2)n2nc(NS(=O)(=O)c3ccc(C)cc3)nc2N1 (stereo unspecified),n,n,n,n,120.8
Nc1ccc(C(=O)N/N=C\C=C\c2cccc([N+](=O)[O-])c2)cc1,n,n,n,n,48.0
COc1ccccc1Nc1cc(C(=O)NCc2cccs2)c2ccccc2n1,x,x,n,n,x
COc1ccc2ccc3c(c2c1)N=CC1(O3)N(C)c2ccccc2C1(C)C (stereo unspecified),n,71,n,n,n
COc1ccccc1NS(=O)(=O)c1ccc(N/N=C/C=C/c2ccccc2[N+](=O)[O-])c([N+](=O)[O-])c1,n,n,n,n,n
CCNC(=O)C1CCN(S(=O)(=O)c2ccc3c(c2)CCCN3C(C)=O)CC1,x,x,n,n,x
O=C(CCNS(=O)(=O)c1cccc(C(F)(F)F)c1)NC1CC1,n,n,45,n,n
CCOC(=O)c1cnc2ccc(OC)cc2c1NCCc1ccccc1,x,x,n,n,x
COc1ccc(CCN(C)C/C=C/c2ccccc2[N+](=O)[O-])cc1OC,n,n,n,n,57
O=C(c1cc(COc2ccc(F)cc2F)on1)N1CC[C@@H]2CCCC[C@H]2C1,n,64,n,n,n
COc1ccc(CN(C)CC(O)COC(c2ccc(OC)cc2)c2ccc(OC)cc2)cc1 (stereo unspecified),n,n,n,n,39
CCOC(=O)C1=C(Nc2ccccc2)CSC1,n,n,x,x,x
CCn1c(CN2CCCCC2)nc2cc(S(=O)(=O)N3CCCCC3)ccc21,n,n,n,n,55
CCCCC(=O)NCc1nc2cccnc2n1Cc1ccc(OC)cc1,x,x,n,x,x
Cc1noc(C)c1COc1ccc(C(=O)N2CCC(C)CC2)cc1,n,n,n,n,n
O=C(Nc1ccc(F)cc1)N1CCn2c(nc3ccccc32)C1,n,n,n,n,33
CCN1CCN(C(=O)c2cc3c(s2)-c2ccccc2S(=O)(=O)C3)CC1,n,n,n,n,45.3
SMILES,D2 ag-1,D2 PAM-1,D2 PAM-2,D2 ag-2,D2 antag
CCOC(=O)C1CCCN(Cc2cccc(Oc3ccccc3)c2)C1 (stereo unspecified),n,n,n,n,40
Cc1ccccc1NS(=O)(=O)c1ccc(C)c(NS(C)(=O)=O)c1C,n,n,n,n,33
Clc1cccc(CN2CCN(c3nc4nonc4nc3NC3CC3)CC2)c1,n,n,n,n,38
CCOC(=O)c1cccc(NC(=O)Cn2c(=O)nc(-c3ccccc3)c3ccccc32)c1,x,x,n,n,x
C/C=C/C(=O)OCC(=O)Nc1ccccc1Br,n,n,n,n,47
COc1ccccc1C(=O)N1CCC(N2CCN(c3ccccc3OC)CC2)CC1,n,n,n,n,38
CC(=O)c1sc2nsc(SCCN3CCCCC3)c2c1N,n,n,n,n,n
O=C(c1cc2ccccc2o1)N1CCN(Cc2ccc3c(c2)OCO3)CC1,n,n,n,n,78
Nc1nc(CN2CCN(Cc3ccccc3)CC2)nc(Nc2ccccc2)n1,n,n,n,n,n
COc1cccc(/C=C/C(=O)OCC(=O)c2ccc3c(c2)NC(=O)CO3)c1,n,n,n,n,42.1
Cc1ccc(NC(=O)CSc2nnc(COc3ccc(Cl)cc3)o2)cc1,x,x,n,n,x
CC(C)(C)NCC(O)(c1ccc(Cl)cc1)c1ccc(Cl)cc1,n,n,n,n,n
COc1ccc(CN2CCC(Cc3ccccc3)CC2)cc1OC,n,n,n,n,n
COc1cc(-c2noc(CN3CCN(c4ccccc4)CC3)n2)cc(OC)c1OC,x,x,n,n,x
CCc1ccc(/C=N/NC(=O)c2cc(-c3ccccc3OC)nc3ccccc23)s1,n,n,n,n,35.2
COc1ccc(NS(=O)(=O)c2cccc(C(=O)NCC(c3ccco3)N(C)C)c2)cc1 (stereo unspecified),n,n,n,n,36.5
COc1cc(C(=O)O/N=C2/C=C(C)C(=O)C=C2C)cc(OC)c1OC,u,n,n,n,n
O=C(O)/C=C/c1ccc(-c2cccc(C(F)(F)F)c2)o1,n,n,43,n,n
Cc1ccc(CN2C(=O)CCSc3ccc(Cl)cc32)cc1,n,n,n,n,n
C=CCN1C(c2ccc(Br)cc2)=CS/C1=C(\C#N)c1nnc(N2CCOCC2)n1-c1ccccc1,n,n,x,x,x
CCCc1cc(=O)[nH]c(Nc2ccccc2O)n1,x,x,n,n,x
CCC1(c2ccccc2)NC(=O)N(CC(=O)Nc2cc(S(=O)(=O)N3CCCCCC3)ccc2OC)C1=O (stereo unspecified),n,63,x,x,x
Cc1cccc(N(Cc2ccccc2)C(=O)c2ccc(F)c(S(=O)(=O)N3CCOCC3)c2)c1,n,n,n,n,n
Cc1ccccc1-n1ncc2c([N+](=O)[O-])cc([N+](=O)[O-])cc21,n,83.2,n,n,n
O=C(Nc1cccc(Cl)c1)C1CCCN(c2ncnc3c2nc2n3CCCCC2)C1 (stereo unspecified),x,x,n,n,x
OC(CN1CCNCC1)Cn1ccc2ccccc21 (stereo unspecified),x,x,n,n,n
CC1CCN(CCOc2cccc(Br)c2)CC1,n,n,n,n,97.8
COc1ccccc1C(=O)NCC(=O)N/N=C(\C)Cc1ccccc1,n,n,n,n,30.0
O=C1CC(N2CCC(O)(c3ccc(Cl)cc3)CC2)C(=O)N1 (stereo unspecified),n,n,n,n,31.3

# Screening results as filed in PubChem BioAssay.
